High-throughput results (PubChem BioAssay)
Marburg entry inh: Marburg virus entry inhibition; 300,000 tested, 1.8% active; AID 540276; Marburg virus pseudotyped entry inhibition, cell reporter; Potency, µM (top dose mostly 37.8 µM), for the others: at the highest dose activity change, negative = inhibition, usual class: inhibitors; calls by dose curve; tested in HEK293 cells; note: potency is the fitted concentration of half-maximal effect
VACV mCherry inh: vaccinia inhibition (mCherry reporter) | Potency, µM (titrated, usually from 36.5 µM), without a hit: top-dose activity change, negative = inhibition, actives largely listed as inhibitors | AID 720579 | Vaccinia virus mCherry reporter infection, fluorescence | 310,000 tested, 0.63% active; calls by dose curve; tested in A549 cells; note: potency is the fitted concentration of half-maximal effect; nearly all actives have a fitted effect of over 35% in size
VACV Venus inh: inhibitors of vaccinia virus (Venus reporter); Vaccinia virus Venus reporter expression, fluorescence; Potency, µM (highest dose often 36.5 µM), without a hit: top-dose activity change, negative = inhibition, most hits filed as inhibitors; 330,000 tested, 0.46% active; calls by dose curve; tested in A549 cells; note: potency is the fitted concentration of half-maximal effect; nearly all actives have a fitted effect of over 30% in size
LASV entry inh: blocks Lassa virus binding to or entry into cells; Lassa virus pseudotype entry inhibition, cell reporter; Potency, µM (titrated, usually from 37.9 µM), for the others: top-dose activity change, negative = inhibition, hits mostly inhibitors; 300,000 tested, 1.2% active; AID 540256; calls by dose curve; tested in HEK293 cells; note: potency is the fitted concentration of half-maximal effect; nearly all actives have a fitted effect of over 50% in size
FMDV antiviral: antivirals against foot and mouth disease virus | 410,000 tested, 1.2% active | FMDV antiviral cell-based qHTS | AID 1159524 | Potency, µM (top dose mostly 57.9 µM), for inactives: at the highest dose activity change, negative = inhibition, actives largely listed as inhibitors; calls by dose curve; tested in HEK293T cells; note: read-out not given here; potency is the fitted concentration of half-maximal effect; nearly all actives have a fitted effect of over 45% in size
HCMV antiviral: human cytomegalovirus inhibition; HFF cells, HCMV-luciferase reporter, 72 h; active compounds read low; activity change, negative = inhibition, % at 57.5 µM; 410,000 tested, 4.5% active; AID 1259415; in the data active = activity change below about -60%; inconclusive = no clear call, values can overlap the other calls; inactive = above about -39%
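Cell-based, HFFs, 1000 cells/well, 16 h 37C; cpds in DMSO + HCMV-luc, MOI 1 PFU/cell; 72 h 37C; OneGlo luminescence after 5 min RT; norm. to buffer vs Salinomycin 10uM.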
Active calls of the source: *; i = inactive; ? = inconclusive; nt = no result shown; [ ] = remark or other dose. Most compounds without a hit are left out; they make up all but 6.5% or so of the library. % is set by controls: 0 for no effect and ±100 for the full control effect.

SMILES | Marburg entry inh | VACV mCherry inh | VACV Venus inh | LASV entry inh | FMDV antiviral | HCMV antiviral
CC(C)NC(=O)CSc1cn(CC(=O)N2CCCCCC2)c2ccccc12 | nt | -1% | -8% | -2%[46.1 µM] | 5% | ?
Cn1c(Cl)cnc1C1CC(=O)c2cc(Cl)ccc2O1 (centres undefined) | 10µM* | -2% | -14% | ? | 20µM* | -96*
Cc1ccc(NC(=O)NCc2ccc3[nH]c(C)cc3c2)cc1 | nt | -1% | 8% | nt | 37% | -84*
CCOC(=O)/C=C/C(=O)Nc1ccc(-c2nnc3n2CCCCC3)cc1 | nt | nt | nt | nt | -7% | 11
CCCCCSc1cc(OC)c(CCN)cc1OC | ? | nt | -18% | ? | 0% | -70*
COCCn1c(-c2ccccc2)csc1=Nc1cccnc1 | ? | i | -7% | 6%[46.1 µM] | ? | -37
COc1cc(OC)c2ccc(=O)oc2c1C(CCN1CCCC(C)C1)c1ccc(N(C)C)cc1 (centres undefined) | nt | -19% | -12% | nt | -10% | -6
CC1CCc2c(sc(NC(=O)c3cccs3)c2C(=O)O)C1 (centres undefined) | nt | nt | nt | nt | 23% | -79*
CCC1C(=O)NCCN1Cc1ccc2c(c1)CN(Cc1ccc3c(c1)OCCO3)CCO2 (centres undefined) | nt | -9% | -6% | nt | -3% | nt
Cc1ccccc1-n1c(SCC(N)=O)nc2sc(-c3ccccc3)cc2c1=O | -6% | nt | ? | 0% | -18% | 21
O=Cc1cn(Cc2cccc(F)c2)c2ccccc12 | ? | i | -17% | ? | ? | 2
CC(=O)c1ccc(C(=O)N2CCC(CO)(Cc3cccc(C(F)(F)F)c3)CC2)cc1 | ? | -8% | -16% | ? | -30% | -75*
COCCNC(=O)/C(C#N)=C/c1ccc(SC)cc1 | -3%[46.1 µM] | -23% | 2% | 0%[46.1 µM] | 19% | -27
C=C(C#Cc1ccc(OC)cc1)CCN1C=C(C(=O)OCC)C(c2ccccc2)NC1=O (centres undefined) | 6%[14.2 µM] | nt | nt | ? | nt | nt
Cc1ccc([C@H]2C[C@H](O)[C@@H](n3cc(-c4ccc(F)cc4)nn3)CN2C(=O)C2CCCCC2)cc1 | ? | 4% | -25% | nt | -32% | -21
O=C(O)C1CCCC2CN3CCc4c([nH]c5ccccc45)C3C(O)C21 (centres undefined) | 25%[46.1 µM] | i | 10% | 1%[46.1 µM] | 13% | -72*
COc1ccc(NC(=O)c2ccc(-c3ccc(-c4noc(C)n4)cc3C)cc2)cc1N1CCN(C)CC1 | 2.5µM* | -14% | ? | ? | -8% | -20
CCOC(=O)C1CCN(C(=O)c2c(C)oc3c2C(=O)c2ccccc2C3=O)CC1 | -36% | 14µM* | 14µM* | ? | 28µM* | -2
Cc1ccc(OCCCCNC2CCCC(C)C2C)c(C)c1 (centres undefined) | 11µM* | ? | 10µM* | ? | -17% | 2
Cc1nnc(NC(=O)c2ccc(S(=O)(=O)N3CCc4ccccc4C3)cc2)o1 | nt | nt | nt | nt | -6% | -39
CC[C@H](C)C(C(=O)N1CCN(C(=O)OC(C)(C)C)CC1)n1cc(C(CC(C)C)NC(=O)OC(C)(C)C)nn1 (some centres undefined) | nt | 5% | -3% | nt | -29% | 12
CC(NC(=O)NC(N)=O)(C(F)(F)F)C(F)(F)F | -16% | -13% | -19% | 10% | nt | -29
Cc1ccc(S(=O)(=O)N2CCN(CC(=O)Nc3ccccc3Cl)CC2)cc1 | nt | nt | nt | nt | -10% | -12
Cc1c(C(=O)N(C)C2CCCCC2)sc2nc3ccc(N)cc3n12 | nt | nt | nt | nt | 24% | nt
CC(=O)N1CCC2(CC1)C/C(=N\NC(=S)Nc1ccccc1C)c1cc(O)ccc1O2 | nt | nt | nt | nt | -13% | -5
CCCN(CCC)CCNC(=O)C1CCN(Cc2nc(-c3ccc(Cl)cc3)oc2C)CC1 | 10µM* | nt | nt | ? | -5% | -9
COc1cc2nc(N3CCOCC3)nc(NC3CCN(Cc4ccccc4)CC3)c2cc1OC | nt | -1% | -20% | nt | nt | nt
O=C(CN1C(=O)CCC1=O)Nc1nc(-c2ccc3ccccc3c2)cs1 | nt | nt | nt | nt | 44% | ?
CCOC(=O)c1c(C)oc2c(F)c(F)c(F)c(F)c2c1=O | ? | nt | -29% | ? | 11µM* | -104*
CCOc1ccccc1NC(=O)Cn1c(=O)n(CCCC(=O)NCCOC)c(=O)c2cc(OC)c(OC)cc21 | 5%[46.1 µM] | -1% | 1% | -13%[46.1 µM] | -6% | -3
